Source: PubChem BioAssay AID588342 (National Center for Advancing Translational Sciences (NCATS), 2011)
Among all 360,000 compounds or so, about 25,000 (6.9%) were called active. Inconclusive results (about 9%) are left out. The list comes from a sample in which actives are over-represented; it also holds similar structures and randomly drawn compounds. Values without a mark were called inactive. The call rests on the fitted dose curve; in most records, active means well fitted inhibition curve with a large enough effect; inconclusive means small, poorly fitted or top-dose-only effect; inactive means flat fitted curve, though single readings scatter.

Each molecule was assayed against Luciferin 4-monooxygenase (Photinus pyralis) (UniProt P08659) (assay: qHTS profiling assay for firefly luciferase inhibitor/activator using purifed enzyme and Km concentrations of substrates (counterscreen for miR-21 project)). Details: purified FLuc, luminescence inhibition; series mostly up to 57.5 µM; activity change, negative = inhibition: at the top concentration.
Procedure, shortened: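 Biochemical qHTS of compounds, final roughly 60 µM downward over six points, against 10 nM purified firefly luciferase using Km concentrations of substrates (10 uM D-luciferin, 10 uM ATP) in Tris acetate pH 7.5 buffer; luminescence output.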
Further: nearly all actives have a fitted effect of over 55% in size.
Potency means the concentration at half of the fitted maximal effect.
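Wherever activity change, negative = inhibition is given: plate controls were vehicle for no effect and reference inhibitor for full effect.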

Chain of Luciferin 4-monooxygenase (Photinus pyralis) (P08659 whole entry, looked up): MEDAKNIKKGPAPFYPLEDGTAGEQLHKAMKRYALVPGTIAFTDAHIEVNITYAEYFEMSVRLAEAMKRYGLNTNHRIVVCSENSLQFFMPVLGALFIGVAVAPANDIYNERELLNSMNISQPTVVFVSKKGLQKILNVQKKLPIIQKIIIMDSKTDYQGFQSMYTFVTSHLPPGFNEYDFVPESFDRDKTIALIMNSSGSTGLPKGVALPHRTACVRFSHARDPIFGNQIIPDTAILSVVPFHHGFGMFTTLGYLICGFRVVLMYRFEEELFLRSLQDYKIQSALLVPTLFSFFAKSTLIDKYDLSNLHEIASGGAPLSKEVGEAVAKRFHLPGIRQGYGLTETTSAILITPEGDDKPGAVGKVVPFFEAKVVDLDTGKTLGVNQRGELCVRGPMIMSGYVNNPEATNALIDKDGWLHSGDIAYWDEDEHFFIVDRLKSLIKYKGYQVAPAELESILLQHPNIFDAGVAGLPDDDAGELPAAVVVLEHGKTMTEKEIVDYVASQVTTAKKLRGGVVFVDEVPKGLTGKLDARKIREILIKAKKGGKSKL

Row | SMILES | activity change, negative = inhibition | Potency
1 | COc1ccc(/C=N/N=C2/C(=O)Nc3ccccc32)cc1O | – | 19 µM (active)
2 | Cc1ccc(NC(=O)Nc2cccnc2)cc1 | – | 10.7 µM (active)
3 | O=C(CNC(=O)c1ccccc1F)c1ccc(Br)cc1 | – | 2.69 µM (active)
4 | O=C1C=C(c2cccc(Cl)c2O)C[C@@H](c2ccc(F)cc2)C1 | 2.51% | –
5 | CCOc1ccc(CNC(=O)c2ccc(CS(=O)c3ccccc3)o2)cc1 (configuration not stated) | -8.55% | –
6 | O=S(=O)(NCCCN1CCOCC1)c1ccc(F)c(Cl)c1 | 0.23% | –
7 | COc1cc(C(=O)Nc2ccc(-n3c(C)nc4ccccc4c3=O)cc2)cc(OC)c1OC | -0.586% | –
8 | CCCOc1ccc(C(=O)NCCc2ccccc2)cc1 | – | 1.07 µM (active)
9 | CC(=O)Nc1ccc(S(=O)(=O)N2CCN(S(=O)(=O)c3cccs3)CC2)cc1 | -1.89% | –
10 | O=C(c1cnn(-c2ccc(Cl)cc2)c1)c1ccccc1O | – | 2.13 µM (active)
11 | Cc1c(Cl)cccc1NC(=O)C(=O)NCCc1csc2nc(-c3ccccc3F)nn12 | -6.1% | –
12 | Cn1c(=O)n(C)c2cc(S(=O)(=O)Nc3ccc(F)cc3)ccc21 | 2.5% | –
13 | COc1ccccc1Nc1c2c(nc3ccc(NC(=O)/C=C/c4cc(OC)c(OC)c(OC)c4)cc13)CCCC2 | 22.1% | –
14 | CCNC(=O)Cn1nc(C)n2c(cc3c(OC)cccc32)c1=O | -2.16% | –
15 | COC(=O)c1ccc(NCC(=O)N2CCCCCC2)cc1 | -11.5% | –
16 | Cc1ccc(C(C)C)c(OCCSc2nc3ccccc3n2CC(=O)O)c1 | -0.728% | –

Row | SMILES | activity change, negative = inhibition | Potency
17 | Cc1ccc(C)c(N2C(=O)N(Cc3c(F)cccc3Cl)c3ccccc3S2(=O)=O)c1 | 1.18% | –
18 | CC(C)C(=O)Nc1cccc(C(=O)Nc2ccc3c(c2)OCO3)c1 | – | 8.49 µM (active)
19 | C/C(=N\NS(=O)(=O)c1ccc(Br)cc1)c1cccs1 | -1.87% | –
20 | Cc1ccc(-n2c(SCC(=O)N3c4ccccc4Sc4ccccc43)nnc2-c2ccncc2)cc1 | 0.549% | –
21 | COc1ccc(-c2cn3cccnc3n2)cc1 | – | 13.5 µM (active)
22 | CS(=O)(=O)c1ccc(-c2nnn(CC(=O)Nc3ccc4c(c3)OCCO4)n2)cc1 | -1.07% | –
23 | Cc1nn(CC(=O)Nc2ccc(F)cc2)c(=O)c2ccccc12 | -0.402% | –
24 | COc1ccc(Br)cc1/C=N/NC(=O)c1cccc(S(=O)(=O)N2CCOCC2)c1 | 5.78% | –
25 | O=C(CCc1nnc2ccc(NCc3ccco3)nn12)Nc1cc(F)ccc1F | -1.74% | –
26 | Cc1ccc(Nc2nnc(-c3ccc(C)c(S(=O)(=O)N4CCCCC4)c3)c3ccccc23)cc1 | – | inactive
27 | CC(=O)c1nn(-c2cccc(Br)c2)cc1C(=O)c1cccc2ccccc12 | -2.37% | –
28 | CCCn1c(=N)c(C(=O)NCc2ccccc2)cc2c(=O)n3cccc(C)c3nc21 | -0.698% | –
29 | COc1ccc(C(=O)NCC2CCCCC2)cc1S(=O)(=O)N1CCCC1 | -4.76% | –
30 | CCOc1ccc(S(=O)(=O)N(CC(=O)NCCSCc2ccc(C)cc2)c2ccccc2)cc1 | 0.976% | –
31 | Cc1cccc(NC(=O)c2ccc3nsnc3c2)c1C | -18.7% | –
32 | COC(=O)c1c(NC(=O)C(=O)N2CCCCC2)sc2c1CC(C)(C)OC2 | 0.968% | –
